Measured values from PubChem BioAssay AID743279 (National Center for Advancing Translational Sciences (NCATS), 2014).
The whole screen tested about 360,000 compounds, of which about 17,000 (4.7%) were called active. Roughly 5% stayed inconclusive and do not appear here. No stated cut-off is given here; in the data, active means activity change below about -50%; inconclusive means mostly about -30% to -49%; inactive means weaker than that. The full list was thinned out, with actives kept by preference.

Test: qHTS for Inhibitors of Inflammasome Signaling: IL-1-beta AlphaLISA Primary Screen
Details: THP-1 LPS/ATP IL-1B secretion, 16 h; at 57.5 µM, stronger effect = lower value
Procedure, shortened: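 THP-1 cells pretreated 1 hr with compounds (up to 57.5 uM final), then stimulated with LPS (250 ng/mL final) plus ATP (1.25 mM final); secreted IL-1B measured by AlphaLISA after 16 hr, decreased signal indicating inhibition.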
On the % scale 0 is the no-effect control and ±100 the full control effect.

Activity change, active:
O=C(CN1CCCCCC1)N1c2ccccc2Sc2ccc(C(F)(F)F)cc21 -60%, Cc1coc2c(O)cc3c(c12)OC1(N2CCCCC2)C(=O)NCCCC31 (stereo not drawn) -99.3%, COC(=O)COc1ccc(S(=O)(=O)N2CCOCC2)cc1 -50.5%, Cc1c(NC(=O)CSc2cccc3cccnc23)c(=O)n(-c2ccccc2)n1C -96.5%, COc1cccc(C=CC(=O)C=CC=Cc2ccccc2)c1 -59.4%, COc1cc2c(cc1OC)C(/C=C/c1ccco1)=NCC2 -75.5%, CC(Oc1cccc(NC(=O)c2cccs2)c1)C(=O)c1ccccc1 (stereo not drawn) -60.1%, CN(C)CCCN(C(=O)c1ccc(S(=O)(=O)N2CCCCCC2)cc1)c1nc2ccc(Br)cc2s1 -101%, C=C1C(=O)[C@]23C[C@H]1CCC2[C@@]1(C)C(C[C@@H]3O)[C@](C)(C(=O)O)CC[C@@H]1O (stereo partly drawn) -91.2%, COc1cccc(/C=N/Nc2cc(C)nc(-c3ccccc3O)n2)c1O -99.4%, OC(CNCc1ccc(Cl)c(Cl)c1)c1ccccc1 (stereo not drawn) -69.4%, CC(C)S(=O)(=O)c1csc(NC(=O)Nc2ccc(Cl)cc2)c1Cl -95.1%, CC(Nc1nc(N2CCCC2)nc2ccccc12)c1ccccc1 (stereo not drawn) -80.2%, CC(C)c1cc(C(N)=O)c(NC(=O)c2cccc(COc3ccc(Br)cc3)c2)s1 -75.7%, COc1cccc2c1C(=O)c1c(O)c3c(c(O)c1C2=O)CC(O)(C(C)=NNC(=O)c1ccc(Cl)c(Cl)c1)CC3OC1CC(N)C(O)C(C)O1 (stereo not drawn) -101%, O=C(NC(Cc1c[nH]c2ccccc12)C(=O)N/N=C/c1ccc(Br)cc1)c1cccs1 (stereo not drawn) -61.1%, COc1ccc(CC(=O)Nc2nc(-c3ccc(F)c(F)c3)cs2)cc1OC -67.5%, Cc1ccc(-c2csc(NC3OC(=O)c4ccccc43)n2)cc1 (stereo not drawn) -99%

Activity change, inactive:
CCOC1=C2[C@H]([C@H]3C(=O)N(c4ccccc4)C(=O)[C@H]3C1)[C@@H](c1ccccc1)N(S(=O)(=O)c1ccc(C)cc1)[C@H]2c1ccccc1 21.6%, Cc1sc2ncnc(SCC(=O)NC3CCS(=O)(=O)C3)c2c1C (stereo not drawn) -4.05%, CCN1C(=O)[C@@H]2[C@@H]3CN(S(=O)(=O)c4ccccc4C)[C@@H](c4ccc(Cl)cc4)[C@@H]3C(=O)C[C@@H]2C1=O -15.9%, COc1ccccc1C(=O)c1ccccc1C(=O)c1ccccc1 -7.51%, COc1ccc(NS(=O)(=O)c2ccc(O)c(C(=O)OCC(=O)NC3CCCCC3)c2)cc1 40.3%, CCN(CC)C(=O)CSc1ncnc2c1cnn2-c1ccccc1 -11.6%, O=C1CC[C@@H](C(=O)N2CSC[C@@H]2C(=O)Nc2ccc(C(F)(F)F)cc2)N1 -1.13%, CCOC(=O)c1cc(-c2sc(NC(=O)c3ccccc3)nc2C)n(Cc2ccccc2)n1 -3.85%, COc1ccc(OCC(=O)Nc2ccc(N3CCC(C)CC3)cc2)cc1 2.27%, CCN(CC(=O)Nc1c(F)cccc1F)C(=O)c1ccc(S(=O)(=O)N2CCCCC2)cc1 -1.87%, COc1ccc2nc(-c3ccccn3)ccc2c1 19.8%, O=C(CNc1ccccc1N1CCCC1=O)Nc1cc(Cl)ccc1-n1cncn1 -19.4%, CC(CO)NCC12CC3CC(CC(C3)C1)C2 (stereo not drawn) 4.35%, CC(C)(C)S(=O)N1Cc2cc(C(=O)NCCCN3CCOCC3)nc(-c3cccc(-c4cc5ccccc5o4)c3)c2[C@H]1CCO (stereo partly drawn) -27.7%, CNc1cc(-c2c(OC)cccc2OC)ncn1 22.1%, COc1ccc(C(=O)NCC(c2ccco2)N2CCc3ccccc32)cc1OC (stereo not drawn) -0.703%, O=C(/C=C/[C@H]1O[C@@H](n2cnc3c(NC(=O)c4ccccc4)ncnc32)[C@H](O)[C@@H]1O)NCc1ccccc1 1.22%, C[C@H]1CN([C@@H](C)CO)C(=O)CCCn2cc(nn2)CO[C@@H]1CN(C)C(=O)Nc1ccccc1 -2.98%, COCCNC(=O)COc1ccc(N(C)S(=O)(=O)c2ccc3ccccc3c2)cc1 22.7%, COc1ccc(N2C(=O)c3ccccc3NC2c2ccc(OC)c(CN3CCOCC3)c2)cc1 (stereo not drawn) -2.56%, OC[C@@H]1CN(C2CCCC2)C[C@H](n2cnc3c(NC4CCC4)ncnc32)O1 5.5%, COc1cc(C2C(C#N)=C(N)Oc3n[nH]c(-c4ccccn4)c32)cc(OC)c1OC (stereo not drawn) 1.38%, CC(=O)c1ccc(S(=O)(=O)NCc2nnnn2-c2ccccc2)cc1 8.11%, O=C(C[C@H]1CC[C@H]2[C@@H](COC[C@H](O)CN2C(=O)c2ccccn2)O1)N1CCN(c2ccccc2)CC1 18.8%, CC(C)CNC(=O)C1(C)CCCN1C(=O)CSc1ccccc1 (stereo not drawn) 24.3%, O=C(Nc1cccc(NC(=O)c2cccc(F)c2)c1)c1ccccc1 15.3%, COc1ccc(NC(=O)C(c2ccncc2)n2c(=O)c(-c3cc4ccccc4[nH]3)nc3ccccc32)cc1 (stereo not drawn) -12%, CC1C(=O)N(Cc2cn(CC3CCCCC3)nn2)CCS(=O)(=O)N1Cc1ccc(-c2cccc(N(C)C)c2)cc1 (stereo not drawn) 0%, COc1ccc([C@H]2C[C@@H](n3cc(COC(=O)c4ccccc4)nn3)[C@H](O)CN2C(=O)c2cccs2)cc1 3.71%, Cc1ccccc1Cn1c(C)c(C(=O)NCc2cccc(C(F)(F)F)c2)sc1=O -29.1%, O=C(Nc1ccc(NC(=O)c2ccc3c(c2)OCO3)cc1)c1cccc(Cl)c1 9.41%, CCc1nc2ccc(C(=O)Nc3cccc(OC)c3)cn2c1N(CCC(C)C)CCN(C)C 30.7%, C[C@H](CO)N1C[C@H](C)[C@H](CN(C)C(=O)c2ccncc2)OCc2ccccc2-c2c(n(C)c3ccccc23)C1=O 42.4%, CN(C)CCOc1ccc(Cl)cc1C(C)(C)C -13.6%, COc1ccc(C(=O)NC(C)Cn2nc(C)cc2C)cc1OC1CCN(C(C)=O)CC1 (stereo not drawn) 0%, Cc1ccc(OCCC(=O)OCC(=O)N2c3ccccc3NC(=O)C2(C)C)cc1 11%, O=C(OCc1ccccc1)N1CCC2CC1c1cc(N3CCN(S(=O)(=O)c4cc(Cl)cc(Cl)c4)CC3)ccc12 (stereo not drawn) 21.9%, N#CCCN(C(=S)Nc1ccc(Cl)c(Cl)c1)C1CCCCC1 -17.1%, C[C@H]1CN([C@@H](C)CO)C(=O)CCCn2nncc2CO[C@@H]1CN(C)Cc1ccc(Oc2ccccc2)cc1 8.16%, O=C(COC(=O)Cc1ccccc1F)NCCc1ccccc1 6.36%, O=C(NCc1cccnc1)c1cccc(-c2cc3ccccc3oc2=O)c1 -3.38%, O=C1NC(c2ccccc2)Cc2ccncc21 (stereo not drawn) -2.81%, CC(=O)c1c(C)[nH]c(C(=O)COC(=O)c2cccc(S(=O)(=O)N(C)c3ccccc3)c2)c1C -12.5%, CCC/C(C)=N\Nc1nc2c(c(=O)n(C)c(=O)n2C)n1C 6.47%, O=c1oc(/C=C/c2ccccc2)nc2ccccc12 -0.257%, Cc1ccccc1N1CCN(C(=O)c2cccnc2)CC1 -6.96%, CCN(C(=O)CSc1ncn[nH]1)c1cccc2ccccc12 19.5%, COc1ccc(N(C)C(=O)CCS(=O)(=O)c2cccc3nsnc23)cc1 -11.5%, O=S(=O)(Cc1cc(Sc2ccccc2)nc(-c2ccccc2)n1)c1ccccc1 0%, Nc1ccccc1-c1nc2ccncc2[nH]1 -6.01%, O=C(CN1CCCCCC1)NCCN1C(=O)S/C(=C\c2ccccc2Cl)C1=O -15.4%, COc1ccccc1CC1(C)C(=O)Nc2ccc(OC(F)(F)F)cc21 (stereo not drawn) 4.75%, O=C(COc1ccc(S(=O)(=O)N2CCCC2)cc1[N+](=O)[O-])N1CCCCC1 10.9%, COc1ccc(Cc2nnc(NC(=O)Cc3cccs3)s2)cc1 20.9%, COc1ccccc1NC(=O)C(CC(=O)O)Cc1cc(C)cc(C)c1 (stereo not drawn) 14.1%, CN(/N=C/c1ccccc1)C(=S)c1ccccc1 1.93%, OCCC1CN(Cc2cccc(OC3CCCC3)c2)CCN1Cc1ccsc1 (stereo not drawn) -20.7%, CCCCCc1c(C)nc(N2CCN(Cc3ccc4c(c3)OCO4)CC2)[nH]c1=O -0.641%, CC(C)Oc1cc(F)ccc1-c1cc(C(=O)Nc2ccc(F)cc2)[nH]n1 -25.4%, Cc1nnc(SC(C)C(=O)c2c[nH]c3ccccc23)n1C1CC1 (stereo not drawn) 0%, COc1ccccc1Oc1ccc(S(=O)(=O)Nc2cccnc2)cc1 -2.24%, C=CCC[C@H](Cc1ccc(F)cc1)C(=O)OC[C@@H](NC(=O)[C@@H](CC=C)CC(=O)N[C@H](CO)Cc1ccccc1)C(C)(C)C -29.4%, COC(=O)CCCCC1=CCC2C(=O)C=C(O)C2C1 (stereo not drawn) 46.8%, Cc1ccc(CCN2CC(C(=O)O)CC2=O)cc1 (stereo not drawn) -6.28%, O=C(COc1ccc(Cl)cc1)N1CCN(c2cccc(C(F)(F)F)c2)CC1 -4.57%, COc1ccccc1-c1cc2nc(NCc3cccc(Cl)c3)ccn2n1 -19.9%, N#CCSc1ccccc1NC(=O)CN1C(=O)NC(CCc2ccccc2)C1=O (stereo not drawn) 12.1%, O=C(NCc1cccnc1)c1cc(C2CCCN(C(=O)C3CCCCC3)C2)on1 (stereo not drawn) -24.1%, CCCCSc1nc2c(c(=O)n1CC)SC(C)C2 (stereo not drawn) 25.4%, COCC(=O)Nc1c(C(=O)N2CCCC2)oc2ccccc12 -21%
